Source: PubChem BioAssay (Broad Institute)
MITF inhib: inhibitors of MITF; TRPM1 promoter luciferase, luminescence, 24 h; inhibition, % (concentration not given with the values); 37,000 tested, 0.28% active; AID 2240; in the data active means inhibition above about 85%; inconclusive means no clear call, values can overlap the other calls; inactive means below about 68%;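 further: human melanocyte line stably carrying TRPM1 promoter luciferase reporter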
NOMO-1 viab: STK33 inhibitor candidate reducing NOMO-1 cell viability | inhibition, % (concentration not given with the values) | AID 2330 | 37,000 tested, 7.5% active | NOMO-1 AML viability, CellTiter-Glo luminescence, 72 h; in the data active means inhibition above about 80%; inconclusive means no clear call, values can overlap the other calls
Shh pathway inh: blocks Sonic Hedgehog signaling | Shh-LIGHT2 Gli-luciferase reporter, 30 h | inhibition, % (no concentration beside the values) | 22,000 tested, 2.1% active | AID 2313;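 active means mean inhibition across valid replicates above about 65%, limit read from the data; inconclusive means mean under the limit, yet half or more replicates past it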;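 further: pathway switched on by Shh-conditioned medium diluted 1 in 25 in low serum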
PD-1 reverse act: activators reversing PD-1 mediated T-cell inhibition; primary human CD4 T cells, PD-L1 beads, CellTiter-Glo 96 h; activation, % (concentration not given with the values); 29,000 tested, under 10 active; AID 2316; call rule not given here
Each line names hits and unclear results; the compound was inactive in the other large screens. In the library only some 7.8% were active in any assay of this set; here they are far more common.

NC(N)=Nc1nc(-c2ccc(-c3ccccc3)cc2)cs1	NOMO-1 viab 115
C[C@H]1CN([C@@H](C)CO)C(=O)Cc2cc(NC(=O)Nc3ccc4c(c3)OCO4)ccc2O[C@H]1CN(C)CC1CCCCC1	none
C[C@@H]1CCCCO[C@H](CN(C)Cc2ccccc2)[C@@H](C)CN([C@H](C)CO)C(=O)c2cc(NC(=O)Nc3ccc(C(F)(F)F)cc3)ccc2O1	NOMO-1 viab 104 (no result: Shh pathway inh, PD-1 reverse act)
Cc1noc(C)c1CSc1nc2[nH]ncc2c(=O)n1-c1ccccc1	NOMO-1 viab 108 (no result: Shh pathway inh, PD-1 reverse act)
CCOC(=O)c1nnn2c1nc(N(CC)CC)c1ccccc12	none (no result: Shh pathway inh)
C[C@H](CO)N1C[C@H](C)[C@@H](CN(C)CC2CCCCC2)Oc2ccc(NC(=O)Nc3cccc4ccccc34)cc2C1=O	none
Cc1ccc([N+](=O)[O-])cc1N(CC(=O)Nc1cccc(Br)c1)S(C)(=O)=O	none (no result: Shh pathway inh)
C[C@@H]1CN([C@H](C)CO)C(=O)c2cc(NC(=O)Nc3ccc(C(F)(F)F)cc3)ccc2O[C@H]1CN(C)S(=O)(=O)c1ccc(Cl)cc1	none (no result: Shh pathway inh)
Cc1cccc(NC(=O)c2ccc(OC(C)C(=O)Nc3ccc(Br)cc3)cc2)c1C (configuration not stated)	NOMO-1 viab 115 (no result: Shh pathway inh)
O=C(COc1ccc(Cl)cc1)Nc1ccc(O)c(-c2nc3ccccc3o2)c1	NOMO-1 viab 98 (no result: Shh pathway inh, PD-1 reverse act)
O=C(CC1(O)C(=O)N(Cc2ccccc2)c2ccc(Cl)cc21)c1ccc2c(c1)OCCO2 (configuration not stated)	none (no result: Shh pathway inh)
COc1ccc(S(=O)(=O)Nc2ccc3c(c2)C(=O)N([C@H](C)CO)C[C@H](C)[C@H](CN(C)Cc2ccc(C(F)(F)F)cc2)OCCCC[C@@H](C)O3)cc1	NOMO-1 viab 105 (no result: Shh pathway inh)
Cc1ccc2ccc(C(Nc3ccccn3)c3ccc(Cl)cc3)c(O)c2n1 (configuration not stated)	NOMO-1 viab 132.1 (no result: Shh pathway inh)
CC(C)n1cnc2c(Nc3cccc(Cl)c3)nc(NCCO)nc21	Shh pathway inh 75
C[C@@H]1CCCCO[C@@H](CN(C)C(=O)Nc2ccc(C(F)(F)F)cc2)[C@@H](C)CN([C@H](C)CO)C(=O)c2cc(NC(=O)Nc3ccc4c(c3)OCO4)ccc2O1	none (no result: Shh pathway inh)
C[C@@H]1CN([C@H](C)CO)C(=O)Cc2cc(NS(=O)(=O)c3ccc(Cl)cc3)ccc2O[C@H]1CN(C)Cc1ccc(C(=O)Nc2ccccc2N)cc1	none (no result: Shh pathway inh)
Cc1ccc2c(C)c(C(=O)Nc3sc4c(c3C(=O)NCC3CCCO3)CCCC4)oc2c1 (configuration not stated)	NOMO-1 viab 114 (no result: Shh pathway inh, PD-1 reverse act)
c1ccc(-c2ccc3ccccc3n2)nc1	NOMO-1 viab 104
Cc1cccc(NC(=O)CSc2nnc(-c3ccc(Cl)cc3)n2-c2cccc(C)c2)c1	NOMO-1 viab 128 (no result: Shh pathway inh)
O=C(O)C1CC1C(=O)Nc1ccc(Oc2ccc(Cl)cc2C2CCCCC2)nc1 (configuration not stated)	none
Cc1ccc2[nH]c(C)c(CCC(=O)O)c(=O)c2c1	none (no result: Shh pathway inh)
C=CC(C)(C)c1c2c(c(O)c3c(=O)c4ccc(O)c(O)c4oc13)C=CC(C)(C)O2	MITF inhib inconclusive, NOMO-1 viab 107, Shh pathway inh 93 (no result: PD-1 reverse act)
C[C@H](CO)N1C[C@H](C)[C@@H](CN(C)Cc2ccc(Cl)c(Cl)c2)Oc2c(NC(=O)Nc3ccc(C(F)(F)F)cc3)cccc2C1=O	NOMO-1 viab 109
O=C(CNS(=O)(=O)c1cc(Cl)ccc1Cl)Nc1ccc(Oc2ccccc2)cc1	none (no result: Shh pathway inh)
Cc1ccc(C)c(NC(=O)Cn2cc([N+](=O)[O-])cn2)c1	none (no result: Shh pathway inh)
C[C@H]1CN([C@@H](C)CO)C(=O)c2cc(NC(=O)Nc3ccc(C(F)(F)F)cc3)ccc2O[C@H]1CN(C)Cc1ccc(-c2ccccc2)cc1	NOMO-1 viab 116.8
C=CCn1c(=O)c2c(C)c(C)sc2n2c(Nc3ccc(C(=O)OCC)cc3)nnc12	none
COc1ccc(OCCC(=O)NN)cc1	none
C[C@H](CO)N1C[C@H](C)[C@@H](CN(C)Cc2ccc(Cl)c(Cl)c2)Oc2ccc(NC(=O)Nc3cccc4ccccc34)cc2C1=O	NOMO-1 viab 112 (no result: Shh pathway inh)
C[C@H]1CN([C@@H](C)CO)C(=O)Cc2cc(NC(=O)Nc3cccc4ccccc34)ccc2O[C@@H]1CN(C)Cc1ccc(Cl)c(Cl)c1	NOMO-1 viab 108
C[C@@H]1CCCCO[C@H](CN(C)Cc2ccc3c(c2)OCO3)[C@@H](C)CN([C@H](C)CO)C(=O)c2cc(NC(=O)Nc3ccc(C(F)(F)F)cc3)ccc2O1	NOMO-1 viab 84 (no result: PD-1 reverse act)
CSC(SC)=C(C#N)C(=O)c1cccc(C(F)(F)F)c1	NOMO-1 viab 123
CCOC(=O)c1nnn2c1nc(Sc1nc3ccccc3o1)c1ccccc12	NOMO-1 viab 115.5
